Compound activity (PubChem BioAssay)
HSF1 inhib – HSF1 inhibition | AID 2098 | NIH3T3-HGL HSE-luciferase, MG132-induced, luminescence 8 h; active compounds read low | activity change, negative = inhibition, % at 7.5 µM (by protocol) | 300,000 tested, 0.77% active;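 active = more than half of replicate wells show activity change below -50%, luminescence cut by over half; inconclusive = some wells, but at most half, below -50%; inactive = no replicate well below -50%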;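 note: luciferase reports HSF-1 transcriptional activity via heat shock element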
HSF1 activator – increases HSF-1 driven luciferase reporter signal | NIH3T3-HGL HSF-1 luciferase reporter, MG132, 8 h; 100% = twice DMSO control signal | activation, % at 9 µM | 300,000 tested, 1.7% active;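 active = mean replicate activation of at least 50% with a set share of replicates each reaching 50%; inconclusive = only one of those two conditions met; inactive = mean below 50% and too few replicates reaching it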
ARNT-TACC3 inh – disruptors of human ARNT/TACC3 interaction; 390,000 tested, 0.66% active; Q9Y6A5; inhibition, % at 9.99 µM; AlphaScreen His-ARNT PAS-B/GST-TACC3 binding, luminescence; TACC3 fragment carries E629A point mutation;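 active = mean inhibition of replicates at least 50% and at least half of replicates each reaching 50%; inconclusive = half or more replicates reach 50% but mean below 50%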
HIF activator – HIF pathway transcriptional activation | activation, % at 7.5 µM (by protocol) | U2OS HRE-luciferase reporter, luminescence; normalized: DMSO 0%, desferrioxamine 100% | 300,000 tested, 0.32% active;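 active = mean activation of at least 10% of the iron chelator positive control signal, with at least half of replicates also reaching 10%; inconclusive = mean and replicate majority disagree about reaching 10%; inactive = mean and most replicates under 10%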
HSP90 refold inh – HSP90 refolding inhibition in rabbit reticulocyte lysate; inhibition, % at 5.6 µM; 290,000 tested, 0.91% active; luciferase refolding luminescence, 3 h;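 active = inhibition above the screen-wide mean plus 3 SD, computed separately per campaign, cut at about 16% in these data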;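 note: inhibitors lower the luminescence because luciferase stays unfolded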
HSP90 inh confirm – confirmation of HSP90 inhibitors; shares compounds with HSP90 refold inh; rabbit reticulocyte lysate, luciferase refolding luminescence, 3 h; inhibition, % at 5.9 µM; 2,300 tested, 64% active; in the data active = inhibition above about 18%
luciferase ctr – firefly luciferase inhibition, HSP90 counter-screen; inhibition, % at 5.9 µM; purified native firefly luciferase, luminescence; AID 1847; shares compounds with HSP90 refold inh; 2,300 tested, 48% active;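 active = inhibition above the mean inhibition of all tested sample wells plus 3 SD, cut at about 10% in these data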
Target sequence (P08659 whole entry, looked up): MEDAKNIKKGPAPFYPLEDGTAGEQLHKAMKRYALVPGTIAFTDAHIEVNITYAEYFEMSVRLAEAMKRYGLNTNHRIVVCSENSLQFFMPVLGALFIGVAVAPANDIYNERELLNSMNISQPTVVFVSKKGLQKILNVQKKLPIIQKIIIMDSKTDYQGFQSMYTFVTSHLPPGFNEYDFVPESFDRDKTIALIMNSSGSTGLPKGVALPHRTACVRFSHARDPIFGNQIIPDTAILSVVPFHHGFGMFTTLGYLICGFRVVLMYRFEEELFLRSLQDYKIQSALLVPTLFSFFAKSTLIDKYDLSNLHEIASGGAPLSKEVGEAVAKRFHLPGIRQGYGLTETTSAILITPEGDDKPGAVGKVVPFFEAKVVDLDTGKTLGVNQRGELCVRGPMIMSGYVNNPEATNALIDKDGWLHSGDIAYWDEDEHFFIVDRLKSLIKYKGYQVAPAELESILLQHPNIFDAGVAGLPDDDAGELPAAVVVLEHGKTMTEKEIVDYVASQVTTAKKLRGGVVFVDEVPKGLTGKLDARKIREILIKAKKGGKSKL
A number is an active result; – = inactive; ? = inconclusive; · = no result shown. Only some compounds are listed: those with a hit (about 3.1% of all), similar ones and a draw of the others.

SMILES	HSF1 inhib	HSF1 activator	ARNT-TACC3 inh	HIF activator	HSP90 refold inh	HSP90 inh confirm	luciferase ctr
CC(C)(C)C(=O)Nc1ccc(/C=C/C(=O)c2ccco2)cc1	–	–	–	–	26	40	50
O=C(COc1cc2oc(=O)c3c(c2cc1Cl)CCCC3)N1C[C@H]2C[C@@H](C1)c1cccc(=O)n1C2	–	–	–	–	–	·	·
O=C(Nc1ccc(NC(=O)C2CCCCC2)cn1)c1ccco1	–	–	–	–	22	55	47
O=c1c(C=NCc2cccnc2)c(C(F)(F)F)[nH]n1-c1nc2ccccc2s1	–	–	–	–	41.7	35.3	11.4
COc1ccc(S(=O)(=O)NCc2ccccn2)cc1	–	–	–	–	–	·	·
CN1C(=O)c2cc(NC(=O)c3cccc(C(F)(F)F)c3)ccc2OC[C@H]2O[C@@H](CC(=O)O)CC[C@H]21	·	·	–	·	·	·	·
CCOCC(=O)Nc1cc(C(=O)NCCc2ccccc2)ccc1Cl	–	–	–	–	17.1	32.0	–
COc1c(O)cc2oc(-c3ccc(O)cc3)cc(=O)c2c1O	–	–	–	–	·	·	·
Cc1ccc(C(=O)Nc2ncc(C)s2)s1	–	70	–	–	29	50	40
C[C@@H]1CN([C@@H](C)CO)C(=O)c2cc(NC(=O)Nc3ccc4c(c3)OCO4)ccc2O[C@H]1CN(C)Cc1ccc(Cl)c(Cl)c1	·	·	–	·	·	·	·
CN(C)C(=O)c1cccc(-c2ccc([C@@H]3[C@@H](CO)N4CCCCN(C(=O)C5CCCC5)C[C@@H]34)cc2)c1	·	·	–	·	·	·	·
CC(C)C(O)(CC#CCN1CCCC1)c1ccccc1 (stereo not drawn)	–	–	–	–	59	–	–
CO[C@H]1CN(C)C(=O)c2ccc(NC(C)=O)cc2OC[C@@H](C)N(C(=O)c2ccccn2)C[C@H]1C	·	·	–	·	·	·	·
CC1Cc2cc(/C(O)=C3/C(=O)C(=O)N(CCCn4ccnc4)C3c3ccco3)ccc2O1 (stereo not drawn)	·	·	–	·	41.7	40.3	39.0
CCC(=O)N(C)C[C@H]1Oc2cc(-c3cncnc3)ccc2S(=O)(=O)N([C@@H](C)CO)C[C@@H]1C	·	·	–	·	·	·	·
CC(=O)NC(CC(=O)NC(C)c1ccc(Cl)cc1Cl)c1ccccc1 (stereo not drawn)	–	–	–	–	–	·	·
CN(C)C(=O)C[C@@H]1C[C@@H]2c3cc(NC(=O)Nc4ccc(C(F)(F)F)cc4)ccc3O[C@@H]2[C@H](CO)O1	·	·	–	·	·	·	·
Cc1ccc(-c2c[n+](CC(=O)Nc3nc(-c4ccc(F)cc4)cs3)c3n2CCC3)cc1	–	–	–	–	25.6	18.8	–
O=C(Nc1ccc2c(c1)OCO2)c1ccc(Cl)cc1Cl	–	53	–	–	24	37	22
COc1cc(SC)ccc1C(=O)Nc1ncc(C)s1	–	–	–	–	80	88	85
O=C(Cc1ccccc1)Nc1nnc(-c2ccccc2)o1	–	–	–	–	–	·	·
O=C1c2ccccc2C(Nc2ccc3c(c2)OCO3)N1Cc1ccc2c(c1)OCO2 (stereo not drawn)	–	–	–	–	–	·	·
Cc1noc(C)c1NC(=O)Nc1cccc2c1O[C@@H](CN(C)C(=O)Nc1ccccc1)[C@@H](C)CN([C@@H](C)CO)C2=O	·	·	–	·	·	·	·
C[C@@H]1CN([C@H](C)CO)C(=O)c2cccc(NC(=O)Nc3ccc(F)cc3)c2O[C@@H]1CN(C)Cc1ccc(Oc2ccccc2)cc1	·	·	–	·	·	·	·
COc1ccc(/C=N/Nc2ccc(C(=O)O)cc2)cc1OC	–	–	–	–	34.6	44.0	28.6
SMILES	HSF1 inhib	HSF1 activator	ARNT-TACC3 inh	HIF activator	HSP90 refold inh	HSP90 inh confirm	luciferase ctr
C[C@@H]1CN([C@H](C)CO)C(=O)c2cc(NC(=O)NC3CCCCC3)ccc2O[C@H]1CN(C)S(=O)(=O)c1cn(C)cn1	·	·	–	·	·	·	·
CC(NC(=O)c1ccncc1)C(c1cccs1)N1CCOCC1 (stereo not drawn)	–	–	–	–	–	·	·
COc1cccc(-c2ccc([C@@H]3[C@@H](C#N)N(C(=O)c4ccccn4)[C@@H]3CO)cc2)c1	·	·	–	·	·	·	·
Cc1cc(C(=O)COC(=O)c2ccc(O)cc2)c(C)n1CC1CCCO1 (stereo not drawn)	–	–	–	–	31.8	39.2	42.5
Cc1ccc(C2=NCN(c3ccc(C(=O)O)cc3)C(=S)N2)cc1	–	–	·	–	21.8	18.0	–
COC(=O)c1ccc(NC(=O)c2ccc3nsnc3c2)cc1	–	–	–	–	68.5	–	–
C[C@H](CO)N1C[C@H](C)[C@@H](CN(C)S(=O)(=O)c2ccc(F)cc2)Oc2cc(-c3cccc(F)c3)ccc2S1(=O)=O	·	·	–	·	·	·	·
Cc1nc(NC(=S)NC(=O)c2ccccc2)sc1C	–	–	–	–	–	·	·
COc1ccc(/C=N/Nc2cc(OC)ncn2)cc1	–	69	–	–	18	31	26
C[C@H]1CCCCO[C@H](CN(C)Cc2ccc(C(F)(F)F)cc2)[C@@H](C)CN([C@@H](C)CO)C(=O)c2cc(NC(=O)c3ccncc3)ccc2O1	·	·	–	·	·	·	·
Cc1ccc(S(=O)(=O)N[C@H]2CC[C@H](CCNC(=O)c3ccccc3F)O[C@H]2CO)cc1	·	·	–	·	·	·	·
Cc1noc(C)c1S(=O)(=O)Nc1ccc2c(c1)C(=O)N([C@@H](C)CO)C[C@H](C)[C@H](CN(C)C(=O)c1ccccc1)OCCCC[C@H](C)O2	·	·	–	·	·	·	·
COc1cccc(N=Nc2ccc3ccccc3c2O)c1	-62.4	–	–	–	27.7	57.7	57.5
COc1cccc(NC(=O)c2ccc3c(c2)OCCO3)c1	–	–	–	–	45.4	55.2	40.2
CC(=O)/C(=C\N(C)C)Sc1ccc(C)cc1	–	–	–	–	33	–	–
Cn1c(-c2ccccc2)cnc1SCC(=O)N1CCCCC1	–	?	–	–	33.3	63.7	55.6
C[C@@H]1CCCCO[C@@H](CN(C)C(=O)Nc2ccc(F)cc2)[C@H](C)CN([C@H](C)CO)C(=O)c2cc(NS(=O)(=O)c3cn(C)cn3)ccc2O1	·	·	–	·	·	·	·
CSc1ccc(/C=C/C(=O)Nc2ccccc2)cc1	·	·	–	·	22.7	70.8	67.4
COCCn1c(C)c(C)c2c(NCCc3ccccc3)ncnc21	-73	–	–	–	60	63	63
CN=c1scc(-c2ccc(F)cc2)n1/N=C/c1ccc(O)c(O)c1	·	·	–	·	20	42	19
O=S(N1CCCCC1)C12CC3CC(CC(C3)C1)C2 (stereo not drawn)	–	–	–	–	40.0	–	–
Cc1ccc2nc(-c3ccccc3N)[nH]c2c1	–	–	–	–	21.5	38.6	33.2
COc1cc(/C=C2/CC/C(=C/c3ccc(O)c(OC)c3)C2=O)ccc1O	–	–	–	–	–	·	·
C[C@@H]1CN([C@H](C)CO)C(=O)c2cc(NS(=O)(=O)c3cn(C)cn3)ccc2O[C@@H](C)CCCCO[C@@H]1CN(C)S(=O)(=O)c1ccccc1	·	·	–	·	·	·	·
O=C(Nc1ccncc1)Nc1cccc(C(F)(F)F)c1	–	–	–	–	–	·	·
